Assay outcomes from PubChem.
NR3A LBD binder – modulators (binders) of human NR3A ligand-binding domain; NR3A LBD differential scanning fluorimetry, Tm shift; 0% = protein alone, 100% = glycine-bound protein; Tm shift relative to glycine control, % at 25 µM; 2.5% of 340,000 active; AID 1259313;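 active means melting temperature shift of at least 10% of the positive control shift, at one fixed dose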
ADAM17 inh – ADAM17 inhibition, QFRET primary screen; recombinant ADAM17, EDANS/DABCYL FRET peptide cleavage; inhibition, % at 6.95 µM; P78536; 0.83% of 370,000 active;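 active means inhibition above the mean of compounds lying between control limits plus 3 SD, set per campaign, cut at about 8.5% in these data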;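 further: 0% = DMSO-only wells as the low control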
KLK7 zymogen act – proKLK7 (human) activation, primary screen | purified proKLK7, EDANS-DABCYL substrate fluorescence; 100% is mature enzyme control, 0% vehicle | 0.9% of 370,000 active | activation, % at 7 µM | AID 652039 | P49862;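 active means activation above the mean of all tested compounds plus 3 SD, computed per campaign excluding outliers beyond control limits, cut at about 13% in these data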
FAS-TE inh – FAS thioesterase (human) inhibition; AID 602261; 0.67% of 360,000 active; P49327; recombinant FAS-TE, OMFH fluorogenic substrate, fluorescence endpoint; inhibition, % at 15 µM;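 active means compounds whose normalised, plate-corrected inhibition of enzyme fluorescence in the single-dose primary screen is 50% or more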;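 further: 0% = DMSO with enzyme and 100% = substrate without enzyme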
ADAM10 inh – inhibitors of human ADAM10; recombinant ADAM10, EDANS/DABCYL FRET peptide cleavage, 3 h; inhibition, % at 7 µM; 0.62% of 370,000 active; AID 720582;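 active means inhibition above a per-campaign cutoff equal to the mean of compounds falling between control-based bounds plus 3 SD, cut at about 20% in these data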;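 further: 0% = DMSO wells while the 100% control is not disclosed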
Target sequence (O14672 214-748 limits assumed): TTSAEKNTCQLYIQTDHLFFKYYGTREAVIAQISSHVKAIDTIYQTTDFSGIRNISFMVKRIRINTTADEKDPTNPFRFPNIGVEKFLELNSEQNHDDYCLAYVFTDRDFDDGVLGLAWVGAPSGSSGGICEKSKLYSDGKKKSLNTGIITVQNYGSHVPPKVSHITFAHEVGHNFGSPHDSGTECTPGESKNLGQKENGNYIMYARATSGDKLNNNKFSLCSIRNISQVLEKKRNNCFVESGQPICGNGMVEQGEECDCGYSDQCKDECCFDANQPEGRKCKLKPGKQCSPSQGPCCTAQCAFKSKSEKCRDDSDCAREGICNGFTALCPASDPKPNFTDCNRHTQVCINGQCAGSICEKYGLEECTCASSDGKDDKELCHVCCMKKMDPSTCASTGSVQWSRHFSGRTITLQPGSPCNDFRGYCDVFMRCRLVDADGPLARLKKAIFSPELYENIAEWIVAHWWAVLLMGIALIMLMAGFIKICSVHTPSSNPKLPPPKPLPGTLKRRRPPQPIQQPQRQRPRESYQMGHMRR
proKLK7 act conf – confirmation of human kallikrein-7 zymogen activators; shares compounds with KLK7 zymogen act; purified proKLK7, EDANS-DABCYL substrate fluorescence; scaled: vehicle 0, mature enzyme 100; activation, % at 7 µM; 68% of 3,200 active;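 active means activation, as change over the incubation, above the mean of all tested compounds plus 3 SD, cut at about 13% in these data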
EDANS-DABCYL int – counter-screen for kallikrein-7 activators: EDANS-DABCYL optical interference; shares compounds with KLK7 zymogen act; 80% of 3,200 active; activation, % at 7 µM; AID 686952; EDANS-DABCYL substrate fluorescence interference, no enzyme, 4 h; solvent 0%, active enzyme control 100%;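 active means activation above the all-compound mean plus 3 SD, ignoring values outside control-based bounds, cut at about 4.8% in these data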;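 further: value is the 4 h activation minus the activation read at time zero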
* marks the source's active call; other numbers are inactive results; i = inactive; · = no result given. An excerpt weighted towards active compounds, which were near 4.6% of everything screened.

SMILES	NR3A LBD binder	ADAM17 inh	KLK7 zymogen act	FAS-TE inh	ADAM10 inh	proKLK7 act conf	EDANS-DABCYL int
COc1ccc(-c2cnc3cccnn23)cn1	·	-200	39*	-9	i	27*	38*
Cn1c(C(=O)N2CCOCC2)cc2c(=O)n3ccccc3nc21	-1	i	61*	-3	i	73*	84*
O=C(CSc1nc(-c2ccco2)cc(C(F)(F)F)n1)Nc1ccc2c(c1)OCO2	-1	0	1	14	3	·	·
CCOC(=O)c1[nH]c2cc(OC)c(OC)cc2c1NC(=O)CCN1CCSCC1	-1	-246	16*	-8	i	12	8.7*
O=C(Nc1ccc(O)c(C(=O)O)c1)Oc1ccccc1	6	-77	26*	-3	-182	30*	28*
Cc1c(CC(=O)N2CCN(C(=O)C3COc4ccccc4O3)CC2)c(=O)oc2c(C)c(O)ccc12 (stereo unspecified)	0	i	39*	-4	i	70*	70*
O=C(NCCCCc1ccccc1)c1ccccc1	0	-1	0	-4	4	·	·
COP(=O)(OC)C(NC(=O)OCc1ccccc1)C(C)C (stereo unspecified)	·	-2	0	·	0	·	·
CCCC[C@H]1C2CC(OC(=O)Nc3cccc(Br)c3)C(C2)[C@H]2CCCCN21 (stereo partly specified)	·	-3	0	·	-6	·	·
C=CCN1[C@H](C)COc2cc(N3CCSCC3)ccc2S1(=O)=O	·	2	0	·	2	·	·
CCOc1ccc(N2C(=O)S/C(=C\c3ccc(O)c(OC)c3)C2=O)cc1	-1	-1	0	-8	0	·	·
Cc1cc(C(=O)NN=Cc2ccccc2C(=O)O)n[nH]1	·	0	-1	·	-6	·	·
COc1cc(-n2c(C)nc3cc(C(=O)N4CCCC4)ccc32)cc(OC)c1OC	·	-2	0	·	-9	·	·
CCCc1cc(=O)oc2cc(C)cc(OCC(=O)O)c12	-1	-186	19*	0	i	36*	34*
CC(C)OCCCn1c(=N)c(C(N)=S)cc2c(=O)n3ccccc3nc21	0	-392	22*	-18	i	4	4.3*
CCCCCCCCN1C(=O)[C@@H](CC(=O)N2CCSCC2)C[C@@]2(C(=O)OC)C1=C[C@H](C(C)(C)C)O[C@@H]2C	·	0	0	·	6	·	·
CC(C)[C@H](N)C(=O)N[C@@H](Cc1ccccc1)C(=O)N1CCC2CCN(S(=O)(=O)c3ccccc3)CC21 (stereo partly specified)	·	-1	0	·	-4	·	·
CCOc1ccc2nc3sc(C(=O)N4CCOCC4)c(N)c3cc2c1	1	-106	13*	0	-312	8	6.6*
O=C(Nc1ccc(F)cc1)Nc1c(-c2ccc(F)cc2)nc2ncccn12	·	-10	15*	·	-37	5	5.1*
Cc1ccccc1-c1ccc2c(c1)[C@@H]1C[C@H]3[C@@H](CN1CC2)[C@H](C)OC(c1ccccc1)N3C (stereo partly specified)	·	-17	6	·	-72	·	·
Cc1c(NC(=O)C2CCCN(S(=O)(=O)c3ccc(Cl)s3)C2)c(=O)n(-c2ccccc2)n1C (stereo unspecified)	·	-2	0	·	-15	·	·
COC(=O)C[C@H]1CC[C@@H]2[C@H](COc3ccc(NC(=O)c4cnccn4)cc3C(=O)N2C)O1	·	-1	1	·	0	·	·
COc1ccc(Cl)cc1C(=O)Nc1nc2ccccc2[nH]1	-2	-133	27*	0	-281	-3	-15
N#Cc1c(C(F)(F)F)cc(=O)n2c1[nH]c1ccccc12	1	i	52*	-1	i	64*	66*
O=C(CNc1cccc2ccccc12)N/N=C/c1ccc(C(=O)O)cc1	-2	-14	1	-5	-35	·	·
COc1ccc(NC(=O)CN(C)CC(=O)Nc2ccccc2SC)cc1	-1	-1	0	-7	-2	·	·
